{"source": "PubChem BioAssay (EPA / NIEHS)", "note": "Results filed as inconclusive are left out. Activity calls are given as the source filed them. The calls were made as follows: active = hit-call score of the fitted dose curve at least 0.9, where 1 is the maximum; inconclusive = response in the unintended direction; inactive = score below 0.9.", "data": [{"system": "Sodium/Iodide Symporter (NIS), SLC5A5 (gene 6528)", "experiment": "CPHEA_Stoker_NIS_Inhibition_RAIU: CPHEA's Radioactive Iodide Uptake (RAIU) Assay for Sodium/Iodide Symporter (NIS) Inhibition, Stoker and Laws Labs (AID 2283841)", "experimental": "CPHEA_Stoker_NIS is a cell-based, single-readout assay that uses hNIS-HEK293T-EPA, a novel human kidney cell line expressing human NIS, with measurements taken at 2 hours after chemical dosing in a 96-well plate. This radioactive iodide uptake (RAIU) assay is used to identify inhibitors of NIS-mediated iodide uptake. A parallel cytoxicity assay (Cell Titer Glo, Promega) was also run in the same cell line.CPHEA_Stoker_NIS_Inhibition_RAIU is one of 2 assay components measured from the CPHEA_Stoker_NIS assay. It is designed to make measurements of radioactive substrate uptake to understand transporter function, as detected with 125-i signals by MicroBeta radioactivity plate reader technology.Data from the assay component CPHEA_Stoker_NIS_Inhibition_RAIU was analyzed at the endpoint, CPHEA_Stoker_NIS_Inhibition_RAIU, in the positive analysis fitting direction relative to DMSO as the negative control and baseline of activity. Measures of radioactive substrate uptake for loss-of-signal activity can be used to understand the effects on transporter function at the pathway level as they relate to the sodium-iodide symporter, gene SLC5A5. To generalize the intended target to other relatable targets, this assay endpoint is annotated to the transporter intended target family, where the subfamily is sodium-iodide symporter (NIS).\nhNIS-HEK293T-EPA cells were seeded with a MultiFlo FX dispenser (BioTek, Winooski, VT) into ScintiPlate-96 microplates (Perkin Elmer, Waltham, MA) at a density of 4.0x10^4 cells per well in 200uL growth media and incubated for 40 hours before experimentation. On day of the assay, carrier-free 125I (Perkin-Elmer, Waltham, MA; specific activity: 17.4Ci/mg) was diluted with Hanks' balanced salt solution (Sigma, St. Louis, MO) supplemented with 10mM HEPES (uptake buffer; pH 7.4) at 5uCi/mL (288pg 125I/mL uptake buffer; 2.30nM). The assay was initiated by washing cells twice with 200uL uptake buffer using a 96-well Tecan HydroSpeed plate washer (Tecan, Mannedorf, Switzerland). Uptake buffer (59.7uL) was then added back to each well. Chemical samples (350nL at 200X) were administered using the HDR tool as previously described to achieve a 1X chemical/0.5% final DMSO concentration with subsequent addition of 10uL of 125I dilution (final [125I]: 329pM; 2.88pg/well) for a final reaction volume of 70uL/well. Cells were incubated at room temperature for 2 hours and then washed twice with 200uL ice cold uptake buffer. All uptake buffer was aspirated from wells, plates were sealed, and read on a MicroBeta2 plate reader (Perkin Elmer, Waltham, MA) using a detection protocol to measure CPM corresponding to intracellular 125I concentration. Each chemical concentration (0.001, 0.01, 0.1, 1.0, 10, and 100uM) was assayed in triplicate with three independent biological replicate plates (3 sequential cell passages). Additionally, a concentration response of NaClO4 (0.001, 0.01, 0.1, 1.0, 10, and 100uM) served as a positive control inhibition curve on each RAIU assay plate. DMSO control wells were assayed on each plate as a measure of maximum iodide uptake for normalization and determination of intra- and inter-assay variation. (Toxicol In Vitro, 2017, 40:66-78).", "values": [{"smiles": "O=C1Nc2ccc(Cl)cc2C(c2ccccc2)=NC1O", "note": "(stereo not given)", "outcome": "inactive"}, {"smiles": "Cc1ccc(OP(=O)(Oc2ccc(C)cc2)Oc2ccc(C)cc2)cc1", "note": "(tested in a mixture with another compound)", "outcome": "inactive"}, {"smiles": "O=P(O)(Oc1ccccc1)Oc1ccccc1", "outcome": "inactive"}, {"smiles": "O=[N+]([O-])O", "outcome": "inactive"}, {"smiles": "O=CNC(N1CCN(C(NC=O)C(Cl)(Cl)Cl)CC1)C(Cl)(Cl)Cl", "note": "(stereo not given)", "outcome": "inactive"}, {"smiles": "CCCCCCCCCCCCCCCC[N+](C)(C)C", "AC50": "10.2 µM (active)"}, {"smiles": "CC(Cc1ccc(C(C)(C)C)cc1)CN1C[C@@H](C)O[C@@H](C)C1", "note": "(stereo not given in full)", "outcome": "inactive"}, {"smiles": "O=C(CCl)c1ccccc1", "outcome": "inactive"}, {"smiles": "CC(C)(c1cc(Cl)c(O)c(Cl)c1)c1cc(Cl)c(O)c(Cl)c1", "AC50": "9.92 µM (active)"}, {"smiles": "CC(=O)c1cc2c(cc1C)C(C)(C)C(C)CC2(C)C", "note": "(stereo not given)", "outcome": "inactive"}]}]}
